Molecules are shown by their SMILES. Compounds without any hit were thinned out: in the full panel of roughly 83,000, 20% have a hit.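 Values shown are percent growth following 48 h exposure of cells in 96-well plates to a single concentration of compound; below 10 was considered active.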 Active and inactive are the calls of the source.

This experiment relates to UO-31 renal. Put plainly: NCI-60 one-dose screen, 48 h (100 = growth as untreated, 0 = no growth, -100 = all killed). The note with it: 10 µM unless noted.
Regarding `CN1/C(=C\C=C\C2=[N+](C)c3ccccc3C2(C)C)C(C)(C)c2ccccc21`, the growth is 8.16% (active). Take `CCN(CC)Cc1cc(Nc2c3ccc(Cl)cc3nc3c(C)cccc23)ccc1O`: the growth was -96.8% (active). The figure for `C=CC[N+]1(CCO)CCN=C1CCCCCCCCCCCCC` (stereo not drawn) is -60.7% (active); for `CC1=NNC(=O)C1C` (stereo not drawn) it is 88.2% (inactive); for `COc1nc2c(cc1S(=O)(=O)c1ccccc1)CCc1c-2cnn1Cc1ccccc1` it is 39.4% (inactive). The figure for `O=C(/C=C\c1ccc2ccccc2n1)c1cc(Cl)ccc1O` is 65.2% (inactive); for `CCc1ccc(C(c2ccc(CC)cc2)C(Cl)(Cl)CCl)cc1` it is 84.1% (inactive); for `OCC1C2C=CC(C2)C1CO` (stereo not drawn) it is 93.1% (inactive). The figure for `Cc1ccc(/C=C2\Oc3cc(OCC(=O)c4ccc(Cl)cc4)ccc3C2=O)cc1` is 73.6% (inactive); for `CSc1[nH]c2ncnc(N)c2c1C#N` it is 76% (inactive); for `C=CC[N+]1(CC)CCN=C1CCCCCCCCCCCCCCCCC` (stereo not drawn) it is -65.5% (active). Turning to `CCN(CC)CCCNc1cc(OC)cc2nc3cc(Cl)ccc3nc12`, the growth is -86.7% (active). For `CCOC(=S)SCc1ccc(Cl)cc1`, the growth is 91.1% (inactive). For `O=C(O)c1ccc2c(c1Sc1ccccc1)C(=O)c1ccccc1C2=O` the value was 77% (inactive). For `CCN(CC)CC(C)Nc1ccc([N+](=O)[O-])c2sc3ccccc3c(=O)c12` (stereo not drawn) the value was 0.595% (active); for `O=C(Nc1ccc(CN2CCOCC2)cc1)c1[nH]ncc1Nc1ncnc2sccc12`, 8.4% (active); for `CCOC(=O)C(C#N)C1CCCCC1` (stereo not drawn), 91.1% (inactive). For `Nc1cccc(NC(=O)C(=O)Nc2cccc(N)c2)c1` the value was 84.4% (inactive).

The values above are taken from PubChem BioAssay (NCI).
